Laboratory results taken from PubChem BioAssay.
Several values for one entry are separate records, joined by “and”; a condition that tells them apart may be missing. Equal values may be shown once. A structure can be active in one record and inactive in another. Activity calls are given as the source filed them.

What was measured:
[1] = E. coli DRC41 culture turbidity changes, primary screen, E. coli filamentation inducer project, strain DRC41, OD650, 48 h (AID 1152);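 also: E. coli MC1000 strain DRC41 lacking acrAB efflux pump and sulA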; details: E. coli DRC41 (acrAB sulA), higher = more signal, called active from +8 up or from −8 down
[2] = small-molecule binders of probe aLefty1, primary screen, biochemical, small-molecule microarray, 635/667 nm fluorescence (AID 1153); details: higher = more signal;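 also: score merges spot fluorescence with signal-to-noise ratio from the scanned slide images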
[3] = PSAC antagonists in infected red cells, primary screen, cell-based, P. falciparum Indochina, OD700, 1 h (AID 1154); details: P. falciparum Indochina infected RBC osmotic lysis, higher = more signal, called active from +8 up or from −8 down
[4] = PSAC antagonists in infected red cells, primary screen, cell-based, P. falciparum Indochina, OD700, 2 h (AID 1155);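 also: lysis reports solute entry through the parasite surface anion channel PSAC; channel blockers reduce lysis of infected cells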; details: P. falciparum Indochina infected erythrocytes, osmotic lysis OD700; higher = more signal, called active from +8 up or from −8 down
[5] = osmotic lysis modulators in infected erythrocytes, primary screen, PSAC antagonist project, cell-based, P. falciparum Indochina, OD700, 3 h (AID 1156); details: higher = more signal, called active from +8 up or from −8 down
[6] = PSAC antagonists in infected red cells, primary screen, cell-based, P. falciparum Indochina, OD700, 18 h (AID 1157); details: P. falciparum Indochina infected erythrocytes, osmotic lysis OD700, 18 h; higher = more signal, called active from +8 up or from −8 down
[7] = modulators of S6 phosphorylation in cells, primary screen, cell-based, A549, cytoblot, luminescence, serum-stimulated (AID 1158); details: A549 phospho-S6 cytoblot, 5 h, higher = more signal;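 also: serum-stimulated A549 lung adenocarcinoma cells; signal is phosphorylated S6 detected by cytoblot immunostaining with HRP secondary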
[8] = biological target: NADPH oxidase 2 (Homo sapiens) (UniProt P04839); experiment: NOX2-dependent H2O2 signal modulators, primary screen, NOX inhibitor project, cell-based, HEK293-NOX2, PMA-stimulated, Amplex Red fluorescence (AID 1159); details: 45 min, higher = more signal, called active from +8 up or from −8 down; also: test concentration not given here
Chain of NADPH oxidase 2 (Homo sapiens) (P04839 whole entry, looked up): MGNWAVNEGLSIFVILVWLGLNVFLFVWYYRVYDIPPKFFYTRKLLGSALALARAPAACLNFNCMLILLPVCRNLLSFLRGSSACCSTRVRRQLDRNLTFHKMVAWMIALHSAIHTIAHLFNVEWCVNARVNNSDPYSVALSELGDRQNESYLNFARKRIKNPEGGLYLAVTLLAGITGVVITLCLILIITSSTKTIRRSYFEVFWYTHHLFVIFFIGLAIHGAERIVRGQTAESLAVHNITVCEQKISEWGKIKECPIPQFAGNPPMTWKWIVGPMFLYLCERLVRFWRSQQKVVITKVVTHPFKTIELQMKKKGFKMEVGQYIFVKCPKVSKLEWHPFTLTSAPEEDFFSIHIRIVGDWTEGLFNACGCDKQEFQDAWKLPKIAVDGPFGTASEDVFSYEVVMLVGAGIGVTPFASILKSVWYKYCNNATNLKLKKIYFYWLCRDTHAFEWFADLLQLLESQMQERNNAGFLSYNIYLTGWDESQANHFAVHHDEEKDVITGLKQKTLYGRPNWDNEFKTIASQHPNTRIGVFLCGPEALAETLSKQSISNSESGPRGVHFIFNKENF

[9] = biological target: NADPH oxidase 4 (Homo sapiens) (UniProt Q9NPH5); experiment: NOX4-dependent H2O2 signal modulators, primary screen, NOX inhibitor project, cell-based, HEK293-NOX4, tetracycline-induced, Amplex Red fluorescence (AID 1160); details: 45 min, higher = more signal, called active from +8 up or from −8 down
Chain of NADPH oxidase 4 (Homo sapiens) (Q9NPH5 whole entry, looked up): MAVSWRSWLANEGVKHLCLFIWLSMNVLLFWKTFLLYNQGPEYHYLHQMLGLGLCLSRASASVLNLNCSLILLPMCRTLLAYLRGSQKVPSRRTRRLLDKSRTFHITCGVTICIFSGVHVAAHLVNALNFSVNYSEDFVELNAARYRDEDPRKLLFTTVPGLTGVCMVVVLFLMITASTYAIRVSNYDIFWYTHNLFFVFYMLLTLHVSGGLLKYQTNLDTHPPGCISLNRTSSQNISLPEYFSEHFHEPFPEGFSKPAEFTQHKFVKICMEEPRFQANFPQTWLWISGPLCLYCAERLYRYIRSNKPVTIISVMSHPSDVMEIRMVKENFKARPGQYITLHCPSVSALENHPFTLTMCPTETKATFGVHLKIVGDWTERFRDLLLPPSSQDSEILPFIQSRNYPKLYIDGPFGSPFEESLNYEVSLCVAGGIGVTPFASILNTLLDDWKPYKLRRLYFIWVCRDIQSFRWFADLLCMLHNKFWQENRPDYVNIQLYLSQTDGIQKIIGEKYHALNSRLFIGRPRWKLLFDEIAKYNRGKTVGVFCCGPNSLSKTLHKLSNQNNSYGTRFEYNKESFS

[10] = biological target: NADPH oxidase 5 (Homo sapiens) (UniProt Q96PH1); experiment: NOX5-dependent H2O2 signal modulators, primary screen, NOX inhibitor project, cell-based, HEK293-NOX5, Amplex Red fluorescence (AID 1161); details: HEK293-NOX5, ionomycin, 45 min, higher = more signal
Chain of NADPH oxidase 5 (Homo sapiens) (Q96PH1 whole entry, looked up): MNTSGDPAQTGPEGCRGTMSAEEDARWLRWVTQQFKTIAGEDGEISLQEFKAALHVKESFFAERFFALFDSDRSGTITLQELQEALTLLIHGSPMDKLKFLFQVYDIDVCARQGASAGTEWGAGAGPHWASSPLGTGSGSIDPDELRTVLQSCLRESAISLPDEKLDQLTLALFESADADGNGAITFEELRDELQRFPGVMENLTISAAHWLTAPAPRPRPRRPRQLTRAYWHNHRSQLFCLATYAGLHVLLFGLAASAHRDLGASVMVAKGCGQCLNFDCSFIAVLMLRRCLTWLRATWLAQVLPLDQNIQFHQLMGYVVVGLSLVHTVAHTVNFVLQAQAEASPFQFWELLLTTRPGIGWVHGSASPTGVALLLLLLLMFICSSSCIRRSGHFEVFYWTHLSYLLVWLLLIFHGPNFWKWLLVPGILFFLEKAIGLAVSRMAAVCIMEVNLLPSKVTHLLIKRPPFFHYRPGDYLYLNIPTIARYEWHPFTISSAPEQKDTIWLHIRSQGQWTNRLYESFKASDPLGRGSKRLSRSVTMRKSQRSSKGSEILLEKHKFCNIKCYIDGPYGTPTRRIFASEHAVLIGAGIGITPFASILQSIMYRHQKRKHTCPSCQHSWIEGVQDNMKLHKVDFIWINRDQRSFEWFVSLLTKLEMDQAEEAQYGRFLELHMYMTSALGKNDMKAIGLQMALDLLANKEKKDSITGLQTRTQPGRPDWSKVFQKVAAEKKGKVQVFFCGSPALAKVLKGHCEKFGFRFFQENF

[11] = A549 cell viability effects, profiling panel, calcein-AM fluorescence, 48 h, basal (AID 1162); details: higher = more signal; also: test concentration not given here
[12] = adipocyte viability effects, profiling panel, cell-based, 3T3-L1 adipocytes, calcein-AM fluorescence, 48 h, basal (AID 1163); details: 3T3-L1 adipocytes viability, higher = more signal; also: test concentration not given here
[13] = HepG2 cell viability effects, profiling panel, calcein-AM fluorescence, 48 h, basal (AID 1164); details: higher = more signal; also: test concentration not given here
[14] = MM1S cell viability effects, profiling panel, calcein-AM fluorescence, 48 h, basal (AID 1165); details: higher = more signal;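 also: viability of MM1S multiple myeloma cells under basal unstimulated conditions; test concentration not given here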
[15] = basal RPMI8226 viability, no added stimulus, profiling panel, cell-based, calcein-AM fluorescence, 48 h, PK04 Diversity Set (AID 1166); details: RPMI8226 myeloma viability, higher = more signal;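 also: cells grown under basal conditions without added stimulus; test concentration not given here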
[16] = basal HepG2 mitochondrial membrane potential changes, profiling panel, cell-based, JC-1 fluorescence, 24 h, 100 nL compound (AID 1167); details: higher = more signal; also: test concentration not given here
[17] = basal 3T3-L1 adipocyte mitochondrial potential changes, profiling panel, cell-based, JC-1 fluorescence, 3T3-L1 adipocytes, 24 h, 100 nL compound (AID 1168); details: JC-1 mitochondrial fluorescence, higher = more signal, called active from +8 up or from −8 down; also: test concentration not given here
[18] = basal RPMI8226 mitochondrial membrane potential changes, profiling panel, cell-based, JC-1 fluorescence, 24 h, 100 nL compound (AID 1169); details: RPMI8226 myeloma, JC-1 mitochondrial potential fluorescence, higher = more signal; also: test concentration not given here
[19] = basal MM1S mitochondrial membrane potential changes, profiling panel, cell-based, JC-1 fluorescence, 24 h, 100 nL compound (AID 1170); details: higher = more signal; also: test concentration not given here
[20] = A549 lung cancer cell viability effects, profiling panel, resazurin fluorescence, 24 h, PK04 Diversity Set (AID 1171); details: higher = more signal, called active from +8 up or from −8 down; also: test concentration not given here

Row | SMILES | z-score [1] | composite z-score [2] | z-score [3] | z-score [4] | z-score [5] | z-score [6] | z-score [7] | z-score [8] | z-score [9] | z-score [10] | z-score [11] | z-score [12] | z-score [13] | z-score [14] | z-score [15] | z-score [16] | z-score [17] | z-score [18] | z-score [19] | z-score [20]
1 | O=C1NC(=O)C2C1C=CC(C(O)c1ccc([N+](=O)[O-])cc1)N2Nc1ccc(Cl)cc1Cl (stereo not given) | 0.302 (inactive) and 1.01 (inactive) | 0.134 and 0.623 | 9.67 (active) and 3.11 (inactive) | 0.913 (inactive) and 0.168 (inactive) | 0.538 (inactive) and -0.138 (inactive) | -0.988 (inactive) and -1.28 (inactive) | 0.474 and 0.7 | 0.313 (inactive) and 0.609 (inactive) | -5.29 (inactive) and -4.55 (inactive) | -1.98 and -1.75 | 0.953 and 1.59 | 0.0938 and 0.263 | 0.949 and 1.79 | -0.251 and 0.596 | -0.194 and 0.932 | -0.115 and -0.654 | -0.833 (inactive) and -0.57 (inactive) | -0.314 and -0.905 | 0.319 and 2.28 | 0.303 (inactive) and 0.766 (inactive)
2 | COc1ccc(COC(=O)NN=C2C[C@@H](O)[C@@H](O)[C@@H]3[C@@H]4C(=O)N(C(C)(C)C)C(=O)[C@@H]4CC[C@H]23)cc1 | 0.91 (inactive) | 0.0169 | 1.91 (inactive) | -1.4 (inactive) | 0.708 (inactive) | -1.93 (inactive) | 1.25 | -0.818 (inactive) | 0.00608 (inactive) | -1.43 | 0.894 | 0.377 | 0.89 | -0.156 | 0.0186 | -0.206 | 1.14 (inactive) | 0.704 | -0.527 | -0.581 (inactive)
3 | C=CCN(Cc1ccccc1)C(=O)C1N(c2c(Cl)cccc2CO)C(=O)C2C(C(=O)O)C3C=CC21O3 (stereo not given) | 3.44 (inactive) and 0.465 (inactive) | -0.147 | -0.97 (inactive) and 0.504 (inactive) | -0.994 (inactive) and 0.698 (inactive) | -0.847 (inactive) and 0.14 (inactive) | -1.32 (inactive) and 0.357 (inactive) | 1.33 and -0.0264 | 0.00151 (inactive) and 0.1 (inactive) | -0.574 (inactive) and -0.406 (inactive) | -0.259 and -0.994 | 1.45 and -0.228 | 0.38 and 0.802 | 1.07 and 0.0456 | 2.15 and 0.815 | 0.381 and -0.937 | 0.992 and -1.25 | 1.53 (inactive) and -0.0316 (inactive) | -0.817 and -0.0516 | 1.03 and 0.278 | 2.19 (inactive) and -0.851 (inactive)
